In the library only some 21% were active in any assay of this set; here they are far more common.
IL1B secr inh: blocks inflammasome-driven IL-1 beta release; THP-1 LPS/ATP IL-1B secretion, AlphaLISA, 16 h; hits give low values; activity change, % at 57.5 µM; 4.7% of 360,000 active; in the data active means activity change below about -50%; inconclusive means mostly about -30% to -49%; further: on the % scale 0 is the no-effect control and ±100 the full control effect
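Secreted IL-1B measured by AlphaLISA bead assay after 16 h compound exposure of THP-1 cells; compounds (final up to 57.5 uM) added 1 h before LPS (250 ng/mL) and ATP (1.25 mM) stimulation; lower signal means less secretion.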
TDP1 cell CPT: growth inhibition of DT40 Tdp1-/-;hTDP1 cells with camptothecin (screen for TDP1 inhibitors); Potency, µM (titrated, usually from 46.2 µM), inactives show at the highest dose activity change, negative = growth inhibition, actives largely listed as inhibitors; AID 686979; chicken DT40 Tdp1-/-;hTDP1 cells + 20 nM CPT, ATP luminescence, 48 h; 12% of 420,000 active; further: potency means the concentration at half of the fitted maximal effect; on the % scale 0 is the no-effect control and ±100 the full control effect; nearly all actives have a fitted effect of over 55% in size
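Chicken DT40 Tdp1-/- cells complemented with human TDP1, 400 cells/well, exposed to compounds plus 20 nM camptothecin for at least 48 h at 37 C; viability read as ATP content by CellTiter-Glo luminescence.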
ClpP mod: qHTS Assay for Activators of ClpP; ATP-dependent Clp protease proteolytic subunit (Bacillus subtilis (strain 168)), P80244; purified B. subtilis ClpP, FRET peptide cleavage, 20 min; Potency, µM (highest dose often 57.5 µM), without a hit: top-dose activity change, negative = active; 1.9% of 340,000 active; active means well fitted falling curve with a large enough effect; inconclusive means small, poorly fitted or top-dose-only effect; inactive means no such curve, though single readings can be large or run the other way; further: potency means the concentration at half of the fitted maximal effect; the source files actives as falling curves though it sought activators and does not explain the sign; nearly all actives have a fitted effect of over 65% in size
Target sequence (P80244 whole entry, looked up): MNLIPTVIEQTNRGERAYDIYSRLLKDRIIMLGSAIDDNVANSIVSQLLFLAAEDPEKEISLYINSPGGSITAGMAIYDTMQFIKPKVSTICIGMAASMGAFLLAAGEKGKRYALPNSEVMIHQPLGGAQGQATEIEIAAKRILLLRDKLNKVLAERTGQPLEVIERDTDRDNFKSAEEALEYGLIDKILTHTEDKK
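ClpP 10 microg/mL final, pH 8 Tris/KCl buffer with BSA, glycerol, Tween-20; compound pinned in; FRET-FV substrate; RT 20 min; Ex320/Em430; ΔFRET vs ADEP 5.8 microM, DMSO, no enzyme.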
D3 ag: agonists of human D3 dopamine receptor; D3R DiscoveRx beta-arrestin cells, luminescence, 90 min; 0.58% of 410,000 active; max activation, %; in the data active means max activation above about 30%; further: 0% is about no effect
Target sequence (P35462 whole entry, looked up): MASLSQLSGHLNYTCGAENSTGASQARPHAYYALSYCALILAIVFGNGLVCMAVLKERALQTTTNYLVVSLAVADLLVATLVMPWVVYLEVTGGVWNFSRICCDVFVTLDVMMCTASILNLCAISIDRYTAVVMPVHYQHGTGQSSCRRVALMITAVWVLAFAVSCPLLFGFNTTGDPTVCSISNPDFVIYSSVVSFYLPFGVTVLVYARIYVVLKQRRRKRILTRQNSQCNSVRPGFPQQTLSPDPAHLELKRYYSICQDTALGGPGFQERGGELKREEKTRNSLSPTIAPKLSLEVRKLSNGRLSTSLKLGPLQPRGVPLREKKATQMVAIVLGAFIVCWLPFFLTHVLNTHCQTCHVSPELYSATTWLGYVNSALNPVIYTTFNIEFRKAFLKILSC
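Cells at 1500/well, incubated overnight, then treated with pinned compounds (dopamine as control) for 90 min at 37 degrees C. DiscoveRx reagent added for 30 - 60 minutes at room temperature; luminescence read.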
DT40 TDP1 no CPT: qHTS for Inhibitors of human tyrosyl-DNA phosphodiesterase 1 (TDP1): qHTS in cells in absence of CPT; DT40 Tdp1-/- hTDP1 cells, no CPT, ATP luminescence, 48 h; Potency, µM (highest dose often 46.2 µM), inactives show at the top dose activity change, negative = growth inhibition, most hits filed as inhibitors; 15% of 420,000 active; further: potency means the concentration at half of the fitted maximal effect; on the % scale 0 is the no-effect control and ±100 the full control effect; nearly all actives have a fitted effect of over 55% in size
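Chicken DT40 Tdp1-/- cells stably complemented with human TDP1 were seeded at 400 cells/well with DMSO in place of 20 nM camptothecin. After compound pinning, cells grew at least 48 hr at 37 °C; viability read by CellTiter-Glo luminescence.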
D3 antag: antagonists of human D3 dopamine receptor | P35462 | D3R cells, DiscoveRx beta-arrestin luminescence, antagonist mode; hits give low values | max response, negative = inhibition, % | 2.5% of 360,000 active | AID 652054; in the data active means max response below about -50%; inconclusive means no clear call, values can overlap the other calls; further: on the % scale 0 is the no-effect control and ±100 the full control effect
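Cells plated overnight at 1500 cells/well, then exposed to library compounds with dopamine controls for 90 minutes at 37 degrees C. DiscoveRx reagent added for 30–60 minutes at room temperature; luminescence read, quantitative HTS format.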
Active calls of the source: *. Unless noted, the call rests on the fitted dose curve; in most records, active means well fitted inhibition curve with a large enough effect; inconclusive means small, poorly fitted or top-dose-only effect; inactive means flat fitted curve, though single readings scatter.

What do the screens show for `Cc1cccc(-c2nc(NCCN(C)C)c3ccccc3n2)c1`?
IL1B secr inh: -16.4; TDP1 cell CPT: -9.7%; ClpP mod: 0.3%; D3 ag: 3.7; DT40 TDP1 no CPT: inconclusive; D3 antag: 7.1

What do the screens show for `C[N+]1(CC(=O)c2ccc(Br)cc2)CCOCC1`?
TDP1 cell CPT: 2.8%; ClpP mod: 2.1%; DT40 TDP1 no CPT: -8.4%

How did O=C(CSCc1ccccc1)Nc1ccccc1C(=O)Nc1ccc(C(=O)O)cc1 do in these assays?
IL1B secr inh: -5.1; TDP1 cell CPT: -22.9%; D3 ag: 3.5; DT40 TDP1 no CPT: 0.3%; D3 antag: 3.8

What do the screens show for `CCOc1ccc(-n2cnc3sc4c(c3c2=O)CCCC4)cc1`?
IL1B secr inh: -63.3*; TDP1 cell CPT: inconclusive; ClpP mod: -9.0%; D3 ag: -4.3; DT40 TDP1 no CPT: inconclusive; D3 antag: -5.7

How did CO[C@H]1/C=C\O[C@@]2(C)Oc3c(C)c(O)c4c(O)c(c(C=NN5CCN(C6CCCC6)CC5)c(O)c4c3C2=O)NC(=O)C(C)=CC=C[C@H](C)[C@H](O)[C@@H](C)[C@@H](O)[C@@H](C)[C@H](OC(C)=O)[C@H]1C do in these assays?
TDP1 cell CPT: 5.62µM*; ClpP mod: 2.3%; DT40 TDP1 no CPT: 3.16µM*

How did COc1ccc(-c2cc(C(F)(F)F)n3nc(C(=O)OC(C)C)cc3n2)cc1 do in these assays?
TDP1 cell CPT: 23.1µM*; ClpP mod: -3.3%; D3 ag: 5.9; DT40 TDP1 no CPT: 16.4µM*

How did CCOC(=O)C1CCC(CN(Cc2ccccc2)S(=O)(=O)c2ccc(Cl)cc2)CC1 (configuration not stated) do in these assays?
TDP1 cell CPT: inconclusive; ClpP mod: -2.5%; D3 ag: -0.4; DT40 TDP1 no CPT: inconclusive

How did CCOC(=O)N1CCN(C(=O)C[C@@H]2C[C@@]3(C(=O)OC)CCCCC=C3N(Cc3ccc(Cl)cc3Cl)C2=O)CC1 do in these assays?
TDP1 cell CPT: 20.6µM*; ClpP mod: 0.9%; D3 ag: -5.8; DT40 TDP1 no CPT: 11.6µM*; D3 antag: 4.6

Results for CC(=O)OCC(=O)[C@@]1(O)CCC2C3CC(C)C4=CC(=O)C=CC4(C)C3C(O)CC21C (some centres not stated) ?
TDP1 cell CPT: -17.1%; DT40 TDP1 no CPT: -19.9%

Results for CCOc1cccc(-c2cc(C(=O)Nc3ccon3)c3ccccc3n2)c1 ?
IL1B secr inh: -11.4; TDP1 cell CPT: inconclusive; ClpP mod: -1.1%; D3 ag: 25.4; DT40 TDP1 no CPT: 9.2µM*; D3 antag: 28.4

Results for Cc1oc(S(=O)(=O)N(C)C)cc1C(=O)Nc1ccc(Cl)cc1 ?
IL1B secr inh: -20.2; TDP1 cell CPT: 5.0%; ClpP mod: 2.8%; D3 ag: 1.3; DT40 TDP1 no CPT: inconclusive; D3 antag: 20.3

Results for Cc1ccc(-c2cc(C(F)(F)F)n3ncc(C(=O)N4CCN(C)CC4)c3n2)cc1 ?
IL1B secr inh: inconclusive; TDP1 cell CPT: 4.8%; ClpP mod: 18.2%; D3 ag: -16.5; DT40 TDP1 no CPT: -12.9%; D3 antag: inconclusive

How did CCOC(=O)c1scc(-c2ccccc2)c1S(=O)(=O)Nc1cc(Cl)c(OC)cc1OC do in these assays?
TDP1 cell CPT: inconclusive; ClpP mod: 0.2%; D3 ag: -1.2; DT40 TDP1 no CPT: 14.6µM*

How did COC(=O)[C@]12CCCCC=C1N(Cc1ccc(Cl)cc1Cl)C(=O)[C@H](CC(=O)N1CCCC1)C2 do in these assays?
IL1B secr inh: -0.2; TDP1 cell CPT: inconclusive; ClpP mod: -0.4%; D3 ag: 2.1; DT40 TDP1 no CPT: inconclusive; D3 antag: 6.2

How did Cc1ccc(C)c(N2CCN(C(=O)Nc3ccc4c(c3)N(C)C(=O)CS4)CC2)c1 do in these assays?
IL1B secr inh: 45.9; TDP1 cell CPT: 20.6µM*; ClpP mod: 0.9%; D3 ag: 2.3; DT40 TDP1 no CPT: 16.4µM*; D3 antag: 23.4

How did Nc1c(N(CCCO)C(=O)C2CCCCC2)c(=O)[nH]c(=O)n1Cc1ccccc1 do in these assays?
IL1B secr inh: -6.6; TDP1 cell CPT: -7.9%; ClpP mod: -1.4%; D3 ag: 2.1; DT40 TDP1 no CPT: 13.3%; D3 antag: 2.6

What do the screens show for `CCN(CC)C(=O)C1CCCN(Cc2ccccc2)C1` (configuration not stated)?
IL1B secr inh: -13.1; TDP1 cell CPT: inconclusive; ClpP mod: 1.1%; D3 ag: -1.2; DT40 TDP1 no CPT: -2.3%; D3 antag: -23.3

What do the screens show for `Cc1ccc(-n2nc(C)c3c(C)cc(=O)n(CC(=O)N4CCCc5ccccc54)c32)cc1`?
TDP1 cell CPT: -7.0%; ClpP mod: -6.2%; D3 ag: 3.2; DT40 TDP1 no CPT: 2.6%

Results for O=C(CCC(=O)N1CCOc2ccc(Cl)cc21)NCCN1CCOCC1 ?
IL1B secr inh: 0.8; TDP1 cell CPT: 4.5%; ClpP mod: -2.8%; D3 ag: -8.9; DT40 TDP1 no CPT: -3.8%; D3 antag: 1.1

Results for Cc1cccc(CN2C(=O)c3ccccc3S(=O)(=O)c3ccc(C(=O)N(C)Cc4ccccc4)cc32)c1 ?
TDP1 cell CPT: 16.4µM*; ClpP mod: 0.0%; D3 ag: 3.0; DT40 TDP1 no CPT: inconclusive

Results for OCCn1ccc(-c2ccccc2OCc2ccc(F)cc2)n1 ?
IL1B secr inh: -8.4; TDP1 cell CPT: inconclusive; D3 ag: 4.5; DT40 TDP1 no CPT: 20.6µM*; D3 antag: 2.7

What do the screens show for `CCOC(=O)C1=C(C)NC(C)=C(C(=O)OCCNC(=O)c2cccnc2)C1c1cccc([N+](=O)[O-])c1` (configuration not stated)?
IL1B secr inh: -58.7*; TDP1 cell CPT: 23.1µM*; ClpP mod: 1.7%; D3 ag: -29.9; DT40 TDP1 no CPT: inconclusive; D3 antag: -26.7

Results for [2H]C(CCOS(N)(=O)=O)c1ccc(C(C)(C)C)cc1 (configuration not stated) ?
IL1B secr inh: 17.9; TDP1 cell CPT: 20.6µM*; ClpP mod: 1.0%; D3 ag: -25.6; DT40 TDP1 no CPT: 20.6µM*; D3 antag: -4.9

Results for CCOC(=O)N1CCN(C(=O)C[C@@H]2C[C@@]3(C(=O)OC)CCCCC=C3N(Cc3ccccc3)C2=O)CC1 ?
IL1B secr inh: -3.1; TDP1 cell CPT: inconclusive; ClpP mod: 0.2%; D3 ag: 0.2; DT40 TDP1 no CPT: inconclusive; D3 antag: 6.9

Results for COc1ccc(-c2noc(N3CCC(C(=O)Nc4ccc(F)cc4)CC3)n2)cc1 ?
IL1B secr inh: 0.4; TDP1 cell CPT: 3.0%; ClpP mod: -0.8%; D3 ag: 1.5; DT40 TDP1 no CPT: -26.2%; D3 antag: 11.7
